For orientation: AC50 means the concentration giving half of the maximal activity seen.

SMILES strings stand for the structures. Activity calls are given as the source filed them. How the source made its calls: active means hit-call score of the fitted dose curve at least 0.9, where 1 is the maximum; inactive means score below 0.9.

This experiment is described as follows: ATG_PXRE_CIS: Attagene CIS-FACTORIAL HepG2 Assay for human Pregnane X Receptor Element (PXRE) (AID 2282957). The conditions noted are these: HepG2 Attagene CIS-FACTORIAL PXRE reporter, mRNA; actives raise or lower the signal. Here is the method: ATG_CIS is a cell-based, multiplexed-readout assay that uses HepG2, a human liver cell line, with measurements taken at 24 hours after chemical dosing in a 24-well plate.ATG_PXRE_CIS is one of 52 assay component(s) measured or calculated from the ATG_CIS assay. It is designed to make measurements of mRNA induction, a form of inducible reporter, as detected with fluorescence intensity signals by Reverse transcription polymerase chain reaction (RT-PCR) and Capillary electrophoresis technology.Data from the assay component ATG_PXRE_CIS was analyzed into 1 assay endpoint. This assay endpoint, ATG_PXRE_CIS, was analyzed with bidirectional fitting relative to DMSO as the negative control and baseline of activity. Using a type of inducible reporter, measures of mRNA for gain or loss-of-signal activity can be used to understand the reporter gene at the transcription factor-level as they relate to the gene NR1I2. Furthermore, this assay endpoint can be referred to as a primary readout, because this assay has produced multiple assay endpoints where this one serves a reporter gene function. To generalize the intended target to other relatable targets, this assay endpoint is annotated to the nuclear receptor intended target family, where the subfamily is non-steroidal.
Human liver HepG2 cells are transiently transfected with multiple reporter transcription units (MRTUs) in 6-well plates using FuGene 6 reagent (Roche; 3 ml FuGene/1 mg DNA). The MRTU constructs are regulated by a cis-regulating element (promoter). […] A major difference between the CIS and TRANS system is that in CIS activities of endogenous TFs are measured, whereas the TRANS assay evaluates changes in activities of exogenous, chimeric NR-Gal4 proteins. […] At the end of 24 hour incubation, total RNA was isolated using TriZol reagent (Invitrogen). The isolated RNA is then reverse-transcribed using oligo(dT) primer and Mo-MLV reverse transcriptase (Invitrogen) with DNAse I (Ambion) treatment for 30 min. The one-tenth of the produced cDNA was amplified by PCR using Taq DNA polymerase (Invitrogen) and two reporter sequence-specific primers. The PCR products were fluorescently labeled by primer extension with 6-arboxyfluorescein (6-FAM) 5'-labeled reporter sequence-specific primer (2 min at 95 C, 20 s at 68 C and 10 min at 72 C) and these products were digested with 5U of HpaI (New England Biolabs) for 2h at 37 C. The fragments were purified using Qiaquick PCR columns (Qiagen), analyzed on an ABI 3130xL genetic analyzer (Applied Biosystems) with peak positions identified by using a set of X-rhodamine (ROX)-labeled MapMarker1000 molecular weight standards (BioVentures). The raw capillary electrophoresis data was processed using Attagraph software (Attagene).
As for `Nc1ccccc1N`, the AC50 was 82.4 µM (active).

`CC(=O)OC/C=C(\C)CCC=C(C)C`: the AC50 is 48.3 µM (active).

Consider `CC(CO)OC(C)CO` (stereo not given) (tested in a mixture with another compound), for which the compound was called inactive.

With `Cc1c(C(=O)O)c(O)cc2c1C(=O)c1c(O)c([C@@H]3O[C@H](CO)[C@@H](O)[C@H](O)[C@H]3O)c(O)c(O)c1C2=O`, the concentration at half-maximal activity (AC50) is 53.9 µM (active).

As for `CNC(=O)[C@H]1O[C@@H](n2cnc3c(NCc4cc(Cl)ccc4OCc4cc(C)no4)ncnc32)[C@H](O)[C@@H]1N`, the outcome was inactive.

Take `Cc1ccccc1Cl`: the compound was called inactive.

`NS(=O)(=O)c1cc2c(cc1Cl)NCNS2(=O)=O`: the compound was classed as inactive.

For `C=CCc1ccc(O)c(OC)c1`, the compound was called inactive.

In the case of `COc1ccc(C)cc1N`, the outcome was inactive.

As to `CCCCCCOCCO`, the outcome was inactive.

Consider `C[C@]12C=CC(=O)C=C1CC[C@@H]1[C@@H]2C(=O)C[C@@]2(C)[C@H]1CC[C@]2(O)C(=O)CO`, for which the AC50 was 55.6 µM (active).

For `CCc1c(C(=O)NN2CCCCC2)nn(-c2ccc(Cl)cc2Cl)c1-c1ccc(Br)cc1`, the AC50 was 0.147 µM (active).

As to `Cc1nc(C)nc(N2C[C@@H](C)N(c3ccnc([C@@H](C)O)n3)[C@@H](C)C2)n1`, the call was inactive.

`COC(=O)c1ccc(O)cc1`: the result was inactive.

`CCOc1ccc2c(c1)C(C)=CC(C)(C)N2`: the AC50 was 1.91 µM (active).

For `CN[C@H]1CC[C@@H](c2ccc(Cl)c(Cl)c2)c2ccc(S(N)(=O)=O)cc21`, the compound was classed as inactive.

As to `CCCCCCCCCCO`, the call was inactive.

Regarding `Cc1oc(-c2ccccc2)nc1CCOc1cccc2c1ccn2CCC(=O)O`, the result was inactive.

Take `Cc1cc(NC(=O)C(=O)O)cc(C)c1Oc1ccc(O)c2c1CCC2`: the compound was called inactive.

As for `Cc1cccc(Nc2cc(Cl)nc(SCC(=O)O)n2)c1C`, the AC50 is 29.8 µM (active).

Consider `NC(=O)Cn1c(=O)cc(CCN2CCN(c3nccc4sccc34)CC2)c2ccc(F)cc21`, for which the AC50 is 5.72 µM (active).

`O=[N+]([O-])C(CO)(CO)CO`: the AC50 was 48.1 µM (active).

Regarding `COc1cc(C=O)ccc1O`, the call was inactive.

With `CN1CCCC1=O`, the result was inactive.

In the case of `C=CCOC(=O)c1ccccc1C(=O)OCC=C`, the AC50 is 26.7 µM (active).

With `COc1ccc2c(c1)c(CC(=O)O)c(C)n2C(=O)c1ccc(Cl)cc1`, the call was inactive.

On to `Cc1ccc2ncccc2c1`, for which the result was inactive.

For the compound `CC(=O)Oc1ccccc1C(=O)O`, the AC50 is 26.9 µM (active).

Consider `CCNc1cccc(C)c1`, for which the call was inactive.

For the compound `Cc1ccc(N(C)C)cc1`, the AC50 is 27.4 µM (active).

`COc1cc(/C=C/C(=O)CC(=O)/C=C/c2ccc(O)c(OC)c2)ccc1O`: the concentration at half-maximal activity (AC50) was 60.4 µM (active).

Take `CC1(C)NC(=O)NC1=O`: the AC50 was 25.7 µM (active).

As for `NCCO`, the call was inactive.

In the case of `CC(=O)C(C)=CC1C(C)=CCCC1(C)C` (stereo not given), the AC50 is 22.9 µM (active).

Regarding `CCCCCCCC=O`, the result was inactive.

As for `CCCCCCCCCCC`, the result was inactive.

As for `COc1ccc(S(=O)(=O)N2C(=O)[C@@](c3ccccc3OC)(N3C[C@H](O)C[C@H]3C(=O)N(C)C)c3cc(Cl)ccc32)c(OC)c1`, the AC50 is 0.0584 µM (active).

Consider `C1CCC(SSC2CCCCC2)CC1`, for which the result was inactive.

For the compound `CC(C)c1ccc(C(=O)N=C(N)N)cc1S(C)(=O)=O`, the AC50 is 31.7 µM (active).

Turning to `O=c1[nH]cc(F)c(=O)[nH]1`, the compound was classed as inactive.

Source of the values: PubChem BioAssay (EPA / NIEHS).
